The panel holds about 79,000 compounds, 15% with a hit somewhere; the sample as a whole holds those more often. Calls of active or inactive are those of the source. Rule as the data show it: active = growth inhibition above about 70%; inactive = the rest. Where a SMILES comes first, the peptide text is derived from it. [ ]: non-standard residue; d: D form. The star is where a group is joined. Phe(4-NO2) = N[CH](Cc1ccc([N+](=O)[O-])cc1)C(=O)O; Boc = CC(C)(C)OC(=O)*
Experiments:
[1] = NCI Yeast Anticancer Drug Screen. Data for the rad50 strain (AID 155);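 also: 0% = growth of vehicle-only cultures of the same strain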; settings: S. cerevisiae rad50 strain growth inhibition; at 50.0 µM; stronger effect = higher value
Summary of the method: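 Vehicle-treated cultures provide the reference for the growth inhibition reported for compound-exposed, repair-deficient yeast.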

[2] = NCI Yeast Anticancer Drug Screen. Data for the mec2-1 strain (AID 157); settings: S. cerevisiae mec2-1 strain, at 50.0 µM, stronger effect = higher value
Summary of the method: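 Each compound was tested on mec2-1 yeast, a strain altered in DNA damage repair or cell cycle control. Growth inhibition is reported relative to vehicle.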

[3] = NCI Yeast Anticancer Drug Screen. Data for the sgs1 mgt1 strain (AID 161);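 also: 0% = growth of cultures given vehicle only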; settings: S. cerevisiae sgs1 mgt1 strain, at 50.0 µM, stronger effect = higher value
Summary of the method: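 Test agents were incubated with a DNA-repair-mutant yeast strain. Growth was then read and compared against vehicle-treated controls.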

[4] = NCI Yeast Anticancer Drug Screen. Data for the cln2 rad14 strain (AID 165);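 also: 0% = growth equal to vehicle treated cultures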; settings: S. cerevisiae cln2 rad14 strain, at 50.0 µM, stronger effect = higher value
Summary of the method: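 Test compounds were added to cln2 rad14 yeast cultures; inhibition of growth was then determined by comparison with vehicle treatment.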

[5] = NCI Yeast Anticancer Drug Screen. Data for the bub3 strain (AID 167); settings: S. cerevisiae bub3 mutant strain, at 50.0 µM, stronger effect = higher value
Summary of the method: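 Mutant yeast screening strain plus compound; vehicle-treated cultures serve as the 0% inhibition reference.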

[6] = NCI Yeast Anticancer Drug Screen. Data for the mlh1 rad18 strain (AID 175); settings: S. cerevisiae mlh1 rad18 strain growth inhibition; at 50.0 µM; stronger effect = higher value
Summary of the method: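 Inhibition values reflect reduced growth of mutant yeast versus vehicle-treated controls following compound exposure; the mutations affect DNA damage repair.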

Measured: growth inhibition

CC1=C2CC/C(C)=C/CCC3(C)OC3CC/C(C)=C/C2OC1=O (centres undefined)
inactive: [1] -8.7% | [2] -21.9% | [3] 13.3% | [4] 15.6% | [5] 5.25% | [6] -20.1%

O=S(=O)(Cc1ccccc1)c1ncc(Cl)cn1
inactive: [1] 8.9% | [2] 6.65% | [3] 13.2% | [4] -5.55% | [5] 16.9% | [6] 16.4%

CC(C)C1CCC2(C)C(CCC3C4(C)CCCC32OC4)C1 (centres undefined)
inactive: [1] -20.5% | [2] 1.35% | [3] 0.75% | [4] -25.1% | [5] 48% | [6] 11.4%

CC(CO)c1ccccc1 (centres undefined)
inactive: [1] 8.15% | [2] 1.15% | [3] -13.9% | [4] -32.5% | [5] -13.4% | [6] -4%

Nc1cc(S(N)(=O)=O)ccc1O
inactive: [1] 10.3% | [2] -11.6% | [3] -21.9% | [4] -10.6% | [5] -12% | [6] 12.4%

O=C1CCc2nc(=O)c3c4ccccc4ccc3n21
inactive: [1] 3.95% | [2] 1.55% | [3] -5.35% | [4] -36.5% | [5] -3.95% | [6] -0.2%

O=c1[nH]cc(F)c(=O)n1-c1ccco1
inactive: [1] 42.6% | [2] 67.5% | [4] -0.55% | [5] 52.2% | [6] 34.9%
active: [3] 79.8%

COc1ccc(Cl)cc1NC(=O)Nc1ccc(S(N)(=O)=O)cc1
inactive: [1] 9.7% | [2] 8% | [3] 4.85% | [4] 18.1% | [5] 19.1% | [6] 9.65%

CC(C)(Cc1ccccc1)NC1=NCCO1
inactive: [1] -31.9% | [2] -18.8% | [3] -17.6% | [4] -6.2% | [5] -12.2% | [6] -2.6%

CCN(CC)CCCNc1ccc2ncn3c4ccc(O)cc4c(=O)c1c23
inactive: [1] -14.8% | [2] -36.3% | [3] -54% | [4] 11.8% | [5] -27.8% | [6] -6.65%

COC(=O)CC1(CC(=O)O)SCCS1
inactive: [1] -13.6% | [2] 4.3% | [3] 11.5% | [4] 2.9% | [5] 13.5% | [6] -8.25%

COC1/C=C/OC2(C)Oc3c(C)c(O)c4c(O)c(c(C=NNC(=O)c5ccc(N)cc5)c(O)c4c3C2=O)NC(=O)/C(C)=C/C=C/C(C)C(O)C(C)C(O)C(C)C(OC(C)=O)C1C (centres undefined)
inactive: [1] -3.55% | [2] 13.5% | [3] -3.25% | [4] -17.6% | [5] -5.3% | [6] 29.4%

CC(=O)CCn1ncc(Cl)c(Cl)c1=O
inactive: [1] 1.4% | [2] -18.3% | [3] 3.6% | [4] 7.7% | [5] 1.15% | [6] 4.3%

Clc1ccc2cc3ccccc3cc2c1
inactive: [1] -16.7% | [2] 2.5% | [3] -3.95% | [4] -16.4% | [5] 5.8% | [6] -21%

Cc1cc2oc3c(c2c(=O)[nH]1)C(=O)c1ccccc1C3=O
inactive: [1] -6.55% | [2] -1.3% | [3] -8% | [4] -17.4% | [5] -21.8% | [6] -5.85%

C/C(CC(O)(C(F)(F)F)C(F)(F)F)=N\N
inactive: [1] -31.9% | [2] -49.8% | [3] -20.4% | [4] -7.6% | [5] -4.5% | [6] -23.4%

CC(C)=CC1C[C@H](C2CC=C3C2(C)CCC2[C@@]3(C)C(=O)CC3[C@]2(C)C=CC(=O)[C@]3(C)CO)CO1 (some centres undefined)
active: [1] 77.8% | [2] 78.9% | [3] 81.8% | [4] 78% | [5] 81.7% | [6] 86.2%

CC(=O)OC(C)C(O)C(O)C(/C=C/C1CC=CC(=O)O1)OC(C)=O (centres undefined)
inactive: [1] 32.2% | [2] 9.45% | [3] 23.6% | [4] 10.6% | [5] 19.6% | [6] 11.8%

O=C(O)CNC(=O)CNC(=O)C(CCC(=O)OCc1ccccc1)NC(=O)OCc1ccccc1 (centres undefined)
inactive: [1] 27.2% | [2] 12.3% | [3] 14.4% | [4] 9.3% | [5] 6.2% | [6] 15.2%

ClC/C(=N\N1CCCCCC1)c1ccccc1
inactive: [1] -7.8% | [2] -4.05% | [3] -4.75% | [4] -10.2% | [5] -1.6% | [6] 2.2%

O=C(N/N=C/c1cccnc1)C(O)C(O)C(O)C(O)CO (centres undefined)
inactive: [1] -4.15% | [2] 8.9% | [3] 6.75% | [4] 7.6% | [5] -12.6% | [6] 11.9%

COC(=O)c1ccc(C2CCC(OC(c3ccccc3)c3ccccc3)CC2)cc1 (centres undefined)
inactive: [1] 39.6% | [2] -12.7% | [3] 26% | [4] -23.6% | [5] 0.85% | [6] -3.85%

CSC(=Nc1ccc(Br)cc1)NC(=O)c1cc([N+](=O)[O-])cc([N+](=O)[O-])c1
inactive: [1] -33% | [2] 3.4% | [3] 23.1% | [4] -58% | [5] 6.2% | [6] -18.8%

CCNC1(C(=O)O)CCCCC1
inactive: [1] 1.4% | [2] -2.15% | [3] -1.5% | [4] 9.85% | [5] 2.3% | [6] -0.2%

COC(=O)Cc1ccccn1
inactive: [1] 0.4% | [2] -18.9% | [3] 1.4% | [4] 14.5% | [5] -21.5% | [6] 22.4%

COc1cc(/C=N/NC(=O)C(=O)N/N=C/c2cc(OC)c(OC)c(OC)c2)cc(OC)c1OC
inactive: [1] -20.4% | [2] -34.1% | [3] -24.7% | [4] 3.9% | [5] -20% | [6] -21.1%

[C-]#[N+]N=P(c1ccccc1)(c1ccccc1)c1ccccc1
inactive: [1] -18% | [2] -20.8% | [3] -27.9% | [4] 3.2% | [5] -8.65% | [6] 5.65%

CC(=O)NCC1CCCO1 (centres undefined)
inactive: [1] 2.65% | [2] -18.6% | [3] -20.4% | [4] 3.85% | [5] 3.75% | [6] -5.9%

COC(=O)CCC(NC(=O)OC(C)(C)C)C(=O)NC(Cc1ccc([N+](=O)[O-])cc1)C(=O)NC(CCC(=O)OC)C(=O)OC (centres undefined) (Boc-Glu(OMe)-[Phe(4-NO2)]-Glu(OMe)-OMe; configuration not given here)
inactive: [1] 7.6% | [2] -6.6% | [3] 9.9% | [4] 20.6% | [5] 11.7% | [6] -44.1%

CC1=C(c2cc(C(=O)Nc3cccc(C(F)(F)F)c3)nc(NC#N)n2)Sc2ccccc2N1
inactive: [1] 17.4% | [2] 1.2% | [3] -3.2% | [4] -2.85% | [5] 2.7% | [6] 11.8%

CC1=NCC(=O)N1
inactive: [1] -10.2% | [2] 1.5% | [3] -1.1% | [4] -11.8% | [5] -6.1% | [6] -4%

Cc1c(C)c(C)c(S(=O)(=O)NCCCNS(=O)(=O)c2c(C)c(C)c(C)c(C)c2C)c(C)c1C
inactive: [1] 3.85% | [2] -28.7% | [3] -7.2% | [4] 7.7% | [5] -4.95% | [6] -1.1%

O=C1C2CCSCN2C(=O)N1c1ccccc1 (centres undefined)
inactive: [1] -41.9% | [2] -14.9% | [3] -7.75% | [4] -15.9% | [5] -1.15% | [6] -19%

O=C(CCN1C(=O)NC(c2ccccc2)(c2ccccc2)C1=O)NCCN1CCOCC1
inactive: [1] -0.6% | [2] 13.5% | [3] 5.7% | [4] 0.95% | [5] -2% | [6] 24.7%

OCCn1c2ccccc2c2ccccc21
inactive: [1] 20.2% | [2] -2.65% | [3] 18.6% | [4] -17.2% | [5] 14% | [6] -0.7%

CN1C(=O)C(CCCN=C(N)N)NC1=S (centres undefined)
inactive: [1] -13.7% | [2] -2.4% | [3] -6.65% | [4] -12.2% | [5] -2.45% | [6] -13.6%

CC(=O)N1C(=O)C(C)(C2=CC(=O)c3ccccc3C2=O)c2ccc(Br)cc21 (centres undefined)
active: [1] 76.8% | [2] 77% | [3] 73.7% | [4] 71.8% | [5] 87%
inactive: [6] 67.2%

CC1(C)N=C(N)N=C(N)N1c1ccc(C(F)(F)F)cc1
inactive: [1] 4.15% | [2] 10.1% | [3] 7.85% | [4] -0.5% | [5] 49% | [6] 29.4%

CCC(=O)Nc1cccc2ccccc12
inactive: [1] 5.1% | [2] -12.7% | [3] -10.9% | [4] -92.4% | [5] -5.95% | [6] -3.1%

Reference: PubChem BioAssay (NCI)
